Test [1] in a line: Primary qHTS for inhibitors of nuclear receptor binding SET domain protein 2 (NSD2) in an isogenic RCH-ACV NSD2 p.E1099K mutant (9B) (AID 1645876). Background: qHTS replaces the single test concentration by a dilution series.
Test [2] in a line: Primary qHTS for inhibitors of nuclear receptor binding SET domain protein 2 (NSD2) in an RCH-ACV wild type WT cells (2C) (AID 1645877).

For 7 compounds, activity change, negative = viability loss, activity change, negative = cell killing and Potency results are on record in PubChem BioAssay (NCATS).

Inconclusive results are not listed. A number with no mark means an inactive call. The source made the active and inactive calls. Calls follow the shape of the dose curve; as a rule, active = well fitted curve in the direction sought with a large enough effect; inconclusive = small, poorly fitted or top-dose-only effect, or another doubt; inactive = no such curve, though single readings can be large; an effect the other way counts as inactive or inconclusive.
% is scaled to controls: 0 for no effect and ±100 for the full control effect.
Also: nearly all actives have a fitted effect of over 70% in size.

In the case of `C[C@@H]1O[C@@H](O[C@H]2[C@H](O[C@H]3[C@H](O[C@H]4CC[C@@]5(C=O)C(CC[C@]6(C)C5CC=C5C7CC(C)(C)C[C@@H](O)[C@]7(C)CC[C@]56C)C4(C)C)O[C@H](C(=O)O)[C@@H](O)[C@@H]3O)OC[C@@H](O)[C@@H]2O)[C@H](O)[C@H](O)[C@H]1O` (some centres undefined), in test [1], the activity change, negative = viability loss is -2.85% [at 9.23 µM]. Further, the activity change, negative = cell killing in test [2] was -3.05% [at 9.23 µM].

As for `CC1(C)C(=O)N2c3ccccc3[C@]3(CC(n4cnc5ccccc5c4=O)C(=O)O3)[C@H]2N1O` (some centres undefined), the Potency result in test [1] and in test [2] was “inactive” each time.

On to `CC(C)(O)/C=C1/C(=O)C(C)(C)C(=O)C(C)(C)C1(O)O[C@@H]1O[C@H](COC(=O)c2cc(O)c(O)c(O)c2)[C@@H](O)[C@H](O)[C@H]1O` (some centres undefined), for which the Potency entry in test [1] and in test [2] was “inactive” throughout.

Regarding `COc1c(C)c2c(c(O)c1C/C=C(\C)CC/C=C(\C)CCC(=O)O)C(=O)OC2`, the Potency entry in test [1] and in test [2] was “inactive” in each case.

Consider `CCOc1ccc(-c2ccc(Cn3c(CC(C)(C)C(=O)O)c(SC(C)(C)C)c4cc(OCc5ccc(C)cn5)ccc43)cc2)cn1`, for which the Potency entry in test [1] and in test [2] was “inactive” in each case.

Turning to `Cc1c(CN(C)C(=O)/C=C/c2cnc3c(c2)CCC(=O)N3)oc2ccccc12`, the Potency result in test [1] and in test [2] was “inactive” throughout.

For `CC1OC(OC2C(CO)OC(OCC3OC(OC(=O)C45CCC(C)(C)CC4C4=CCC6C7(C)CCC(OC8OC(C(=O)O)C(O)C(OC9OC(CO)C(O)C(O)C9O)C8O)C(C)(C)C7CCC6(C)C4(C)CC5)C(O)C(O)C3O)C(O)C2O)C(O)C(O)C1O` (centres undefined), the activity change, negative = viability loss in test [1] is 0.172% [at 9.23 µM]. In addition, the activity change, negative = cell killing in test [2] was -4.23% [at 9.23 µM].
